The source made the active and inactive calls. The calls were made as follows: active = hit-call score of the fitted dose curve at least 0.9, where 1 is the maximum; inactive = score below 0.9.
read-out: Tumor necrosis factor (Homo sapiens) (UniProt P01375); experiment: BSK_LPS_TNFa: BioMAP Diversity Plus: LPS Assay for Tumour Necrosis Factor alpha (TNFa) Biomarker Activity (AID 2283085); conditions: primary human HUVEC with PBMC; actives raise or lower the signal
Method: BSK_LPS is a cell-based, multiplexed-readout assay that uses umbilical vein endothelium and peripheral blood mononuclear cells, a human vascular primary cell co-culture, with measurements taken at 24 hours after chemical dosing in a 96-well plate.BSK_LPS_TNFa is an assay component measured in the BSK_LPS assay. It measures TNF-a antibody related to regulation of gene expression using ELISA technology.Data from the assay component BSK_LPS_TNFa was analyzed into 1 assay endpoint. This assay endpoint, BSK_LPS_TNFa, was analyzed with bidirectional fitting relative to DMSO as the negative control and baseline of activity. Using a type of binding reporter, gain or loss-of-signal activity can be used to understand changes in the signaling as they relate to the gene TNF. Furthermore, this assay endpoint can be referred to as a primary readout, because this assay has produced multiple assay endpoints where this one serves a signaling function. To generalize the intended target to other relatable targets, this assay endpoint is annotated to the cytokine intended target family, where the subfamily is inflammatory factor.
The levels of cell surface (or secreted, indicated by the prefix "s") biomarker endpoints were measured by ELISA. Overt cytotoxicity to cells in confluent adherent cultures (all systems other than the BT system) was assessed by measuring total protein levels using sulforhodamine B (SRB) staining in parallel cultures at the time of biomarker measurements, indicated as SRB endpoints. For proliferation assays for adherent cell types, individual cell types are cultured at sub-confluence and relative cell numbers quantified by SRB staining at time points optimized for each system (48 h: 3C and CASM3C systems; 72 h: BT and HDF3CGF systems; 96 h: SAg system). SRB was performed by staining cells with 0.1% SRB after fixation with 10% TCA and reading wells at 560 nm.Viability and proliferation of PBMC (T cells) was quantified by Alamar Blue reduction for the SAg and BT systems. For PBMC viability (referred to as PBMC Cytotoxicity within the assay endpoint names), cells were plated (75,000/well in a 96-well plate) and then chemical samples added for 1 h before addition of activators, SEB and TSST-1 (20 ng/mL final concentration each). Cells were incubated for 90 h. Then, Alamar Blue (20 uL/well) (Invitrogen, Cat DAL1100) was added for 6 h, and the plates were read with a fluorescence microplate reader at 546/580 nm (excitation/emission). For PBMC proliferation, cells were plated and activated as above but incubated for only 16 h prior to addition of Alamar Blue. Plates were read after 6 h.

Tumor necrosis factor (Homo sapiens), sequence (P01375 whole entry, looked up): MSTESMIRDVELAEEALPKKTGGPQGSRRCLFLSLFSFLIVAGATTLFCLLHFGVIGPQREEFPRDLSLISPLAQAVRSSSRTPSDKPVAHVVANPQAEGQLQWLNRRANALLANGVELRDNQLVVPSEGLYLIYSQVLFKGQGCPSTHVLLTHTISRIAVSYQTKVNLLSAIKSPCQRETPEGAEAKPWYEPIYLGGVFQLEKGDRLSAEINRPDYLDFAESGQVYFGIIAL

Row | Compound | outcome | AC50
1 | CC(=O)C1(C)CC2=C(CCCC2(C)C)CC1C (stereo not given) | inactive | –
2 | CCCCCC(C=O)=Cc1ccccc1 | inactive | –
3 | Cc1cc(CCC(=O)OCCOCCOCCOC(=O)CCc2cc(C)c(O)c(C(C)(C)C)c2)cc(C(C)(C)C)c1O | inactive | –
4 | CS(=O)(=O)c1ccc(C2=C(c3ccccc3)C(=O)OC2)cc1 | inactive | –
5 | CCCCCCC(CO)CCCC (stereo not given) | inactive | –
6 | Clc1cc(Cl)c(-c2c(Cl)c(Cl)cc(Cl)c2Cl)cc1Cl | inactive | –
7 | C=CC(C)(O)CCC=C(C)C (stereo not given) | inactive | –
8 | C=C(C)[C@H]1CC=C(C)C(=O)C1 | inactive | –
9 | Oc1c(Cl)cc(Cl)c(Cl)c1Cc1c(O)c(Cl)cc(Cl)c1Cl | – | 20 µM (active)
10 | CC(C=O)Cc1ccc(C(C)(C)C)cc1 (stereo not given) | inactive | –
11 | CCCCN(CCCC)C(=O)N(CCCC)CCCC | – | 9.7 µM (active)
12 | C=C(C)C(=O)OCC(CC)(COC(=O)C(=C)C)COC(=O)C(=C)C | inactive | –
13 | CS(=O)(=O)OCCCCOS(C)(=O)=O | inactive | –
14 | CSCCC=O | inactive | –
15 | COc1ccc(CCN2CCC(Nc3nc4ccccc4n3Cc3ccc(F)cc3)CC2)cc1 | inactive | –
16 | CCCCOC(=O)CCCCCCCC(=O)OCCCC | inactive | –
17 | CC(=O)c1c(C)c([N+](=O)[O-])c(C(C)(C)C)c([N+](=O)[O-])c1C | inactive | –
18 | C=C(C)C(=O)OCCOCCOCCOCCOC(=O)C(=C)C | inactive | –
19 | CC(CN=Cc1ccccc1O)N=Cc1ccccc1O (stereo not given) | inactive | –
20 | c1ccc(CCc2ccccc2)cc1 | inactive | –

Row | Compound | outcome | AC50
21 | CC(C)(N=C=O)c1cccc(C(C)(C)N=C=O)c1 | inactive | –
22 | CC1(C)CCC[C@]2(C)[C@H]3CCO[C@]3(C)CC[C@@H]12 | inactive | –
23 | CCC(C)c1cc([N+](=O)[O-])cc([N+](=O)[O-])c1OC(=O)OC(C)C (stereo not given) | – | 31.8 µM (active)
24 | c1ccc(Oc2ccccc2)cc1 | inactive | –
25 | CN(C)C(=O)Nc1ccc(Oc2ccc(Cl)cc2)cc1 | inactive | –
26 | CCCCCCCCCCCCCCCC(=O)OC/C=C(C)/C=C/C=C(C)/C=C/C1=C(C)CCCC1(C)C | inactive | –
27 | CCN(CC)C(=O)N(CC)CC | inactive | –
28 | O=CN1CCOCC1 | inactive | –
29 | CCOC(=O)C(C#N)=C(c1ccccc1)c1ccccc1 | inactive | –
30 | COc1cc(Cl)c(OC)cc1N | inactive | –
31 | CN(C)C(=S)SC(=S)N(C)C | inactive | –
32 | CC(C)(C)CC(C)(C)c1ccc(OCCOCC[N+](C)(C)Cc2ccccc2)cc1 | – | 8.89 µM (active)
33 | C1=CC2C3C=CC(C3)C2C1 (stereo not given) | inactive | –
34 | CC1(C)C2=CCCC(C)(C)[C@]23CC[C@H]1C3 | inactive | –
35 | C=C(C)C(=O)OCCOCCOCCOC(=O)C(=C)C | inactive | –
36 | C[C@@H]1CCN(C(=O)[C@H](CCCN=C(N)N)NS(=O)(=O)c2cccc3c2NC[C@H](C)C3)[C@@H](C(=O)O)C1 | inactive | –
37 | O=C(Nc1ccc2c(O)c(N=Nc3ccc(N=Nc4ccc(S(=O)(=O)O)cc4)cc3)c(S(=O)(=O)O)cc2c1)c1ccccc1 | inactive | –
38 | O=C1OC2(c3ccccc31)c1ccc(O)c(Br)c1Oc1c2ccc(O)c1Br | inactive | –
39 | O=C1c2ccccc2C(=O)c2c(O)ccc(O)c21 | – | 1.21 µM (active)
40 | CC(=O)Nc1ccc(C(=O)CCl)cc1 | – | 4.58 µM (active)
